Data published in PubChem BioAssay (NCATS).
Several values for one entry are separate records, joined by “and”; a condition that tells them apart may be missing. Equal entries are not always repeated. A number with no mark means an inactive call. Results filed as inconclusive are left out. Entries that show only a call come without a potency. Activity calls are given as the source filed them. Unless noted, the call rests on the fitted dose curve; in most records, active means well fitted curve in the direction sought with a large enough effect; inconclusive means small, poorly fitted or top-dose-only effect, or another doubt; inactive means no such curve, though single readings can be large; an effect the other way counts as inactive or inconclusive.

How the values were obtained:
[1] = Cell Viability - BJ (AID 421; calls by dose curve;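 further: potency means the concentration at half of the fitted maximal effect; cells exposed to compound for 40 hours at 37 °C before readout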); details: BJ fibroblast viability, qHTS
Method in brief: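 Luminescent ATP signal (CellTiter-Glo, 20 min at room temperature) served as the read-out of viable BJ cells after 40 hours of compound treatment. Responses were scaled between DMSO and 100 uM tamoxifen, and AC50 values were obtained by Hill modeling.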

[2] = Cell Viability - MRC5 (AID 434; calls by dose curve;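 further: potency means the concentration at half of the fitted maximal effect; cells exposed to compound for 40 hours at 37 °C; potency reflects cytotoxicity seen as loss of intracellular ATP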); details: MRC5 lung fibroblast viability, qHTS
Method in brief: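 AC50 values come from Hill-equation fits of intracellular ATP loss, measured by CellTiter-Glo luminescence. Normal lung fibroblasts (MRC5) had 40 hr compound treatment at 37 C, normalized between DMSO and 100 uM tamoxifen.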

[3] = Cellular Toxicity (caspase-3) HepG2 (AID 654); details: HepG2 caspase-3 activation, luminescence; series mostly up to 92.2 µM;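 further: cells exposed to compound for 16 hours before reading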
Method in brief: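 Luminescent Caspase-Glo 3/7 readout after 16 hr compound exposure of human hepatocellular carcinoma HepG2 cells at 37 °C; qHTS concentration-response, normalized DMSO = 0%, 100 uM tamoxifen = 100%; AC50 by standard Hill equation.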

[4] = Cellular Toxicity (caspase-3) SHSY5Y (AID 657); details: SH-SY5Y caspase-3 activation; series mostly up to 91.7 µM;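 further: cells exposed to compound for 16 hours at 37 °C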
Method in brief: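 Luminescent caspase-3/7 readout (aminoluciferin release) in SH-SY5Y cells after 16 h compound exposure in complete medium. Activity scaled between DMSO basal and 10 uM staurosporine as 100%; concentration-response fitted to Hill equation for AC50.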

[5] = Cellular Toxicity (caspase-3) BJ (AID 658); details: BJ fibroblasts, luminescence; Potency: caspase-3 activation; series mostly up to 91.7 µM;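 further: cells exposed to compound for 16 hours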
Method in brief: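 Caspase-Glo 3/7 luminescence, read 1 hr after reagent at room temperature, in normal BJ fibroblasts exposed 16 hours at 37 °C. AC50 values from Hill-equation concentration-response, scaled between DMSO basal and 10 uM staurosporine as 100%.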

[6] = Cellular Toxicity (caspase-3) MRC-5 (AID 659); details: MRC-5 cells, luminescence, normalized: DMSO 0%, 10 µM staurosporine 100%; series mostly up to 91.7 µM
Method in brief: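 Luminescent Caspase-Glo 3/7 read-out (1 h, room temperature) after a 16 h, 37 °C compound exposure of MRC-5 lung fibroblasts at 1500 cells/well. Concentration-response AC50 from Hill equation; 0% DMSO, 100% 10 uM staurosporine.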

[7] = Cellular Toxicity (caspase-3) Mesangial (AID 660); details: mesangial cells, normalized: DMSO 0%, 100 µM tamoxifen 100%; series mostly up to 91.7 µM;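 further: combined caspase 3 and 7 activity read by Caspase-Glo luminescence; cells exposed to compound for 16 h before the caspase read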
Method in brief: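 Luminescent Caspase-Glo 3/7 readout (aminoluciferin substrate cleavage, 20 min RT) after 16 h compound exposure at 37 °C of normal human mesangial cells. Signal increase normalized between DMSO basal and 100 uM tamoxifen; Hill-equation AC50.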

[8] = Cellular Toxicity (caspase-3) SK-N-SH (AID 661); details: SK-N-SH caspase-3 activation, qHTS, DMSO as zero, staurosporine as full; series mostly up to 91.7 µM;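 further: cells exposed to compound for 16 hours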
Method in brief: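 Luminescent Caspase-Glo 3/7 read-out after 16 hr compound exposure of SK-N-SH neuroblastoma cells at 37 °C. Signal increase normalized to DMSO (basal) and 10 uM staurosporine (100%); AC50 from Hill equation fits of qHTS concentration-response data.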

[9] = Cellular Toxicity (caspase-3) Hek293 (AID 664); details: HEK293 caspase-3 activation, DMSO = 0%, 100 µM tamoxifen = 100%; at 92.2 µM (top of the series);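 further: cells exposed to compound for 16 h at 37 °C before readout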
Method in brief: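 Luminescent Caspase-Glo 3/7 readout (aminoluciferin release) in HEK293 cells after 16 h compound treatment, 37 °C. Normalization: DMSO = basal, 100 uM tamoxifen = 100% stimulation. Concentration-response fitted with standard Hill equation for AC50.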

[10] = Cellular Toxicity (caspase-3) Renal Proximal Tubule (AID 667); details: renal proximal tubule cells, primary cells freshly taken from rat; Potency: caspase-3 activation; series mostly up to 91.7 µM;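 further: cells exposed to compound for 16 hours at 37 °C before detection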
Method in brief: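 Luminescent caspase 3/7 signal from peptide-aminoluciferin cleavage measures apoptosis in freshly isolated rat kidney proximal tubule cells after 16 h compound exposure. Concentration-response data are normalized to DMSO and 10 uM staurosporine, and AC50 values come from Hill equation fits.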

[11] = MultiTox-Fluor Cytotoxicity Assay - LYMP1-001 - Dead Cells (AID 946); details: LYMP1-001 lymphoblastoid cells, dead-cell protease fluorescence; series mostly up to 92.2 µM; further: potency means the concentration at half of the fitted maximal effect
Method in brief: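 AC50 from Hill fit of concentration-response; data normalized to DMSO (basal) and 15 uM tetraoctylammonium bromide (100%). LYMP1-001 lymphoblastoid cells, 2500/well, 16 hr compound at 37 C; dead-cell protease fluorescence, Ex/Em 485/520.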

[12] = Cell Viability - LYMP1-002 - Assay at 16 hr (AID 948); details: LYMP1-002 lymphoblastoid cell viability; series mostly up to 92.2 µM
Method in brief: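 LYMP1-002 human lymphoblastoid cells, 2500/well; 5 hr 37 C; cpd 16 hr 37 C; CellTiter-Glo 30 min RT; luminescence (ATP). Concentration-response, Hill-fit AC50. Pos ctrl tetraoctylammonium bromide.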

[13] = MultiTox-Fluor Cytotoxicity Assay - LYMP1-002 - Live Cells (AID 955); details: LYMP1-002 lymphoblastoid live-cell protease fluorescence viability; series mostly up to 46.1 µM;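 further: cells exposed to compound for 16 hours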
Method in brief: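 LYMP1-002 lymphoblastoid cells; 2500 cells/well; 16 hr compound exposure, 37 C; MultiTox-Fluor reagent 60 min RT; live-cell fluorescence Ex/Em=405/510; qHTS concentration-response, Hill-equation AC50; tetraoctylammonium bromide positive control.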

[14] = Cell Viability - LYMP1-003 - Assay at 24 hr (AID 963); details: LYMP1-003 lymphoblastoid cell viability; series mostly up to 92.2 µM
Method in brief: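 CellTiter-Glo luminescence (intracellular ATP) read after 24 hr, 37 C compound exposure of 2500 LYMP1-003 human lymphoblastoid cells/well in complete medium; qHTS concentration series; AC50 via standard Hill equation.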

[15] = Cell Viability - LYMP1-002 - Assay at 24 hr (AID 993); details: LYMP1-002 lymphoblastoid cells viability; series mostly up to 92.2 µM
Method in brief: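 CellTiter-Glo luminescence (intracellular ATP) after 24 h compound exposure, 37 C, in LYMP1-002 human lymphoblastoid cells; decreased ATP taken as cytotoxicity. AC50 from standard Hill fit of concentration-response curves.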

[16] = qHTS Assay for Identification of Small Molecule Inducers of Hypoxia Response (AID 2120; active means well fitted curve in the direction sought with a large enough effect in the signal ratio, with a control signal flat, not every such curve was filed as active; the % refers to the signal ratio; further: potency means the concentration at half of the fitted maximal effect); details: hypoxia response reporter cells, beta-lactamase ratio readout; series mostly up to 104 µM
Method in brief: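 Read-out: CCF4 FRET emission ratio 460nm/530nm (excitation 405nm), converted to %Activity, with AC50 fitted across a compound titration. ME-180 cells carried an HRE-driven beta-lactamase reporter; compound exposure 17 h, 37 degrees C.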

[17] = target: Peroxisome proliferator-activated receptor alpha (Homo sapiens) (UniProt Q07869); assay: qHTS assay for small molecule agonists of the peroxisome proliferator-activated receptor alpha (PPARalpha) signaling pathway (AID 651778); details: PathHunter PPARalpha complementation, chemiluminescence, 6 h; max response: active compounds read high
Chain of Peroxisome proliferator-activated receptor alpha (Homo sapiens) (Q07869 whole entry, looked up): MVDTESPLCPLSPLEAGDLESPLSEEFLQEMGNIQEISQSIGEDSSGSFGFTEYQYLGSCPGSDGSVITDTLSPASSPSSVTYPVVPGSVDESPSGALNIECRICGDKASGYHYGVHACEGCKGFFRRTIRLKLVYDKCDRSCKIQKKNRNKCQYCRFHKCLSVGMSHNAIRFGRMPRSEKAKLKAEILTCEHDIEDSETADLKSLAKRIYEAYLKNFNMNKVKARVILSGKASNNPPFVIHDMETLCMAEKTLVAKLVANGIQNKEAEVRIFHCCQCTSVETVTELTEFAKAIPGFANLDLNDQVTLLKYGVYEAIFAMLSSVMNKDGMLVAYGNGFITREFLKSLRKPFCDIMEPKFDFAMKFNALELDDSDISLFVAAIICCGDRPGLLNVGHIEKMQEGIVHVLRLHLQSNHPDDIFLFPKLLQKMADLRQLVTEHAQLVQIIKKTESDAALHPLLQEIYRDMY
Method in brief: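 Chemiluminescence from complemented enzyme reported PPARalpha activation in cells after 6 hr of compound treatment at 37 C. The detection reagent was incubated for 60 min at room temperature, and compounds were scored as agonists.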

[18] = qHTS assay for cell viability of the p53RE-bla HCT-116 cell line (AID 743292); details: p53RE-bla HCT-116 viability, ATP luminescence, 16 h; series mostly up to 95 µM; further: nearly all actives have a fitted effect of over 55% in size
Method in brief: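 After plating at 4,000 cells per well and a 5 h rest at 37 C, HCT-116 cells carrying p53RE-bla received test chemicals in DMSO. Sixteen hours later at 37 C, CellTiter-Glo was added and luminescence recorded following 30 min at room temperature.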

[19] = Cellular Toxicity (caspase-3) Jurkat (AID 655); details: Jurkat caspase-3 activation, luminescence; caspase-3 activation: at 92.2 µM (top of the series), DMSO = 0%, tamoxifen = 100%;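 further: cells exposed to compound for 16 h at 37 °C before reading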
Method in brief: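 Luminescent caspase-3/7 readout (aminoluciferin substrate cleavage) in human T-cell leukemia Jurkat cells after 16 hr compound exposure. Concentration-response normalized to DMSO and 100 uM tamoxifen; AC50 by standard Hill equation.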

[20] = Cell Viability - LYMP2-026 (AID 989); details: LYMP2-026 lymphoblastoid cell viability, qHTS; series mostly up to 92.2 µM; further: nearly all actives have a fitted effect of over 50% in size
Method in brief: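 qHTS cytotoxicity: 2500 cells/well, 5 hr 37 C, compound 24 hr 37 C, CellTiter-Glo 30 min RT, luminescence. Tetraoctylammonium bromide positive control. AC50 via standard Hill fit.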

SMILES | Potency [1] | Potency [2] | Potency [3] | Potency [4] | Potency [5] | outcome [6] | outcome [7] | outcome [8] | caspase-3 activation [9] | Potency [10] | Potency [11] | Potency [12] | outcome [13] | Potency [14] | Potency [15] | Potency [16] | max response [17] | Potency [18] | Potency [19] | Potency [20]
Oc1ccc(O)c2c(O)cccc12 | > 92 µM | > 92 µM | inactive | inactive | inactive | inactive | inactive | inactive | 18% | inactive | inactive | inactive | inactive | inactive | inactive | inactive | 5.73% | inactive | – | –
CCN(CC)c1ccc2c(C)cc(=O)oc2c1 | > 92 µM | > 92 µM | inactive | inactive | inactive | inactive | inactive | inactive | 0.453% | inactive | inactive | inactive | – | inactive | inactive | 44.7 µM (active) | -3.98% | inactive | inactive | inactive
S=C(NC1CCCCC1)NC1CCCCC1 | – | > 92 µM | inactive | inactive | inactive | inactive | inactive | inactive | 3.5% | inactive | inactive | inactive | inactive | inactive | inactive | inactive | 1.4% | inactive | inactive | inactive
O=C=Nc1ccc(Cl)c(Cl)c1 | – | – | inactive | inactive | inactive | inactive | inactive | inactive | 9.15% | inactive | – | inactive | – | inactive | inactive | inactive | 21.6% | inactive | – | inactive
c1ccc(Nc2cccc3ccccc23)cc1 | > 92 µM | > 92 µM | inactive | inactive | inactive | inactive | inactive | inactive | 4.83% | inactive | inactive | inactive | inactive | inactive | inactive | inactive | – | inactive | inactive | inactive
Nc1ccc(N)c(Cl)c1 | > 92 µM | > 92 µM | inactive | inactive | inactive | inactive | inactive | inactive | 4.53% | inactive | inactive | inactive | inactive | – | inactive | inactive | 0.817% | inactive | inactive | inactive
CCCCC(CC)COP(=O)(OCC(CC)CCCC)OCC(CC)CCCC (stereo not drawn) | > 92 µM | > 92 µM | inactive | inactive | inactive | inactive | inactive | inactive | 2.89% | inactive | inactive | inactive | inactive | inactive | inactive | inactive | -6.02% | inactive | inactive | inactive
Cc1ccc(O)c(N)c1 | > 92 µM | > 92 µM | inactive | inactive | inactive | inactive | inactive | inactive | 1.75% | inactive | inactive | inactive | inactive | inactive | inactive | inactive | -1.19% | inactive | inactive | inactive
O=[N+]([O-])c1cc(Cl)c(Cl)c(Cl)c1Cl | > 92 µM | > 92 µM | inactive | inactive | inactive | inactive | inactive | inactive | 2.6% | inactive | 25.1 µM (active) | inactive | inactive | inactive | inactive | inactive | -1.46% | inactive | inactive | inactive
Nc1ccc2c(c1)C(=O)c1ccccc1C2=O | > 92 µM | > 92 µM | inactive | inactive | inactive | inactive | inactive | inactive | -8.84% | inactive | inactive | inactive | inactive | inactive | inactive | inactive | -6.61% and 0.0151% | inactive | inactive | –
